SW480 rereplic: DNA re-replication induction in SW480 cells | SW480 DNA re-replication, Hoechst DNA content imaging, 48 h | Potency, µM (series often up to 46.1 µM), without a hit: at the top dose re-replication activation, most hits filed as activators | actives 1.8% (n = 340,000); further: % of control where 0% means no effect; nearly all actives have a fitted effect of over 55% in size
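First, 250 cells per well were seeded. Next, compound or vehicle (23 nL) was pinned in, plates sat 48 hr at 37 C. Finally Hoechst was added for 40 min before fluorescence scanning.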
Gal4-VP16 FLuc: inhibits Gal4-VP16 luciferase reporter, ROR gamma counter-screen; Drosophila S2 Gal4-VP16 UAS-luciferase, luminescence, 20 h; Potency, µM (top dose mostly 53.6 µM), for the others: at the highest dose activity, negative = inhibition, hits mostly inhibitors; actives 3.5% (n = 310,000); AID 2546;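 further: Gal4-VP16 expression switched on by copper sulfate through the metallothionein promoter; on the % scale 0 is the no-effect control and ±100 the full control effect; nearly all actives have a fitted effect of over 50% in size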
MCF10A rereplic: DNA re-replication induction in MCF 10a cells; actives 2.9% (n = 350,000); Potency, µM (doses to about 46.1 µM), for the others: top-dose activity, positive = re-replication, hits mostly activators; MCF 10A DNA re-replication, Hoechst nuclear intensity, 48 h; further: % of control where 0% means no effect; nearly all actives have a fitted effect of over 50% in size
RORgamma inh: blocks mouse ROR gamma transcriptional activity. P51450. Drosophila S2 Gal4-RORgamma UAS-luciferase reporter, 20 h. Potency, µM (doses to about 53.6 µM), inactives show top-dose activity change, negative = inhibition, most hits filed as inhibitors. actives 5.4% (n = 310,000); further: on the % scale 0 is the no-effect control and ±100 the full control effect; nearly all actives have a fitted effect of over 60% in size
Target sequence (P51450 whole entry, looked up, the tested form may be a part): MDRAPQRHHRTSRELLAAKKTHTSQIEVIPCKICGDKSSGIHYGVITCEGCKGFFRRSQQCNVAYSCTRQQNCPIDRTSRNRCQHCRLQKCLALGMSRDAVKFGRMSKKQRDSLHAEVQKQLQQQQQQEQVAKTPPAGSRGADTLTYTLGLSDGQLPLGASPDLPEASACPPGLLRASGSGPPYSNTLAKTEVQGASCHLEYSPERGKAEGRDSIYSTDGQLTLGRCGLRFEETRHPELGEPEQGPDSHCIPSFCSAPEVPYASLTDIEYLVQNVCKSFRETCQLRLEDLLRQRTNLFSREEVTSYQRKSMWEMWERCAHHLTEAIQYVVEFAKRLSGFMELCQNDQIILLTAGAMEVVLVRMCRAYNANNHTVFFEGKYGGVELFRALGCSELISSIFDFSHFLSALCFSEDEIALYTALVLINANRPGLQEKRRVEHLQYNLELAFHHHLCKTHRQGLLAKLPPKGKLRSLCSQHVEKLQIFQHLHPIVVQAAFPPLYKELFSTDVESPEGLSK
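Using a luciferase readout, inhibitors were identified by reduced reporter activity in Drosophila cells coexpressing a copper-inducible Gal4–ROR gamma fusion and UAS-driven Photinus luciferase, incubated 20 hr after 700 uM copper sulfate.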
KB-3-1 tox: kills parental KB-3-1 adenocarcinoma cells; KB-3-1 viability, CellTiter-Glo ATP luminescence, 72 h; Potency, µM (doses to about 46.1 µM), actives largely listed as cytotoxic; actives 1.4% (n = 400,000); further: on the % scale 0 is the no-effect control and ±100 the full control effect; nearly all actives have a fitted effect of over 60% in size
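KB-3-1 cells, DMEM (no phenol red) + 10% FBS; compound by pin transfer, 72 h, 37 °C. Readout: CellTiter-Glo luminescence after 10 min. Data normalized, curve-fitted.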
KB-V1 MDR tox: kills drug-selected multidrug resistant KB-V1 cells | KB-V1 MDR cells viability, CellTiter-Glo, 72 h | actives 3.4% (n = 400,000) | Potency, µM (series often up to 46.1 µM), hits mostly cytotoxic; further: on the % scale 0 is the no-effect control and ±100 the full control effect; nearly all actives have a fitted effect of over 60% in size
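Drug-selected KB-V1 cells, grown in DMEM lacking phenol red with 10% FBS, receive compound titrations; after three days at 37 degrees C, surviving cell ATP is quantified by CellTiter-Glo luminescence and responses normalized and curve-fitted.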
Starred values were filed as active, the others as inactive; i = inactive; u = inconclusive; x = not tested or not shown; ! = a repeat was not active; [ ] = another dose, or the depositor's remark. Most compounds without a hit are left out; they make up all but 10% or so of the library. The call rests on the fitted dose curve; in most records, active means well fitted curve in the direction sought with a large enough effect; inconclusive means small, poorly fitted or top-dose-only effect, or another doubt; inactive means no such curve, though single readings can be large; an effect the other way counts as inactive or inconclusive. Potency means the concentration at half of the fitted maximal effect.

SMILES	SW480 rereplic	Gal4-VP16 FLuc	MCF10A rereplic	RORgamma inh	KB-3-1 tox	KB-V1 MDR tox
CC(C)Cn1nc(NC(=O)c2cccs2)c2cc3ccccc3nc21	16µM*	-20%	u	10%	i	i
CC1(C(=O)Nc2ccc(Cl)c(C(F)(F)F)c2)Cc2c(-c3ccccc3)ccnc2O1 (configuration not stated)	x	x	x	x	i	i
Cc1ccc(-n2nnnc2CNC(=O)c2ccc([N+](=O)[O-])o2)cc1C	13µM*	x	u	x	15µM*	i
COc1cccc(C(=O)NCC(c2ccc(N(C)C)cc2)N2CCc3ccccc32)c1OC (configuration not stated)	x	x	x	x	i	i
COC(=O)c1ccc(NC(=O)COc2ccc(S(=O)(=O)N3CCCCC3)cc2)cc1	1%	2%	0%	16%	i	5.2µM*
COc1cc(/C=C(/C#N)c2nc(-c3cc4ccccc4oc3=O)cs2)cc([N+](=O)[O-])c1O	x	-1%	x	7%	x	x
COc1ccc(N=CC2=C(O)c3ccccc3C2=O)cc1	0%	u	2%	3.2µM*	i	i
c1ccc2nc(-c3nc4ccccc4o3)ccc2c1	1%	10µM*	-14%	-3%	11µM*	i
CC(=O)N1CCC[C@@]2(CCN(Cc3ccc(C#N)cc3)C2)C1	x	-11%	x	-3%	x	x
CCOc1ccc(NC(=S)NC(=O)/C=C/c2ccc(C)cc2)c([N+](=O)[O-])c1	12%	-17%	u	37%	u	12µM*
CC(C)CNC(=S)NC1CC2CCC(C1)N2Cc1ccccc1 (configuration not stated)	u	u	27%	10µM*	i	i
O=C(NNc1nc2c(F)cc(F)cc2s1)C1COc2ccccc2O1 (configuration not stated)	-11%	-25%	0.92µM*	13µM*	i	u
O=C(c1cn(CCOc2ccc(Cl)cc2)c2ccccc12)C1CCCCC1	x	x	x	x	i	i
COc1cc(NC(=O)c2c(C)nn(-c3ccc(F)cc3)c2-n2cccc2)cc(OC)c1	x	x	x	x	i	i
Cc1sc2ncnc(SCC(=O)c3ccc4c(c3)OCCO4)c2c1-c1ccccc1	x	-3%	12%	-41%	i	16µM*
O=C(CSc1ncccn1)N1CCN(S(=O)(=O)c2ccccc2)CC1	-2%	0%	3%	0%	i	i
O=C(Nc1ccccc1N1CCOCC1)c1cc2ccccc2o1	-10%	4%	-5%	2%	i	u
COc1cccc(-c2sc3ccc(OC)cc3c2C#CC2(O)CCCCC2)c1	u	x	u	x	u	i
CCn1cc(/C=C(\NC(=O)c2cc(OC)c(OC)c(OC)c2)C(=O)NCCCn2ccnc2)c2ccccc21	x	x	x	x	i	i
Cc1ccc(S(=O)(=O)N(C)C)cc1NC(=S)Nc1ccc2[nH]c(=O)[nH]c2c1	-42%	-2%	17%	10%	i	i
O=C(C[N+]12CCCc3cccc(c31)CCC2)c1ccccc1	x	x	x	x	u	i
CCOC(=O)c1c(S(=O)(=O)NCC(=O)Nc2cccc(SC)c2)c(C)n(C)c1C	x	x	x	x	i	i
Cc1ccc(-n2nc3c([n+]2[O-])CCc2c-3no[n+]2[O-])cc1	u	u	2%	-11%	u	u
Cc1ccc(CNC(=O)c2ccc3c(c2)CCN3S(=O)(=O)c2ccc(Br)cc2)cc1	x	x	x	x	i	i
CCOc1ccc(/C=N/NC(=S)NC2CC3CCC2C3)cc1 (configuration not stated)	-5%	u	2%	5µM*	i	i
SMILES	SW480 rereplic	Gal4-VP16 FLuc	MCF10A rereplic	RORgamma inh	KB-3-1 tox	KB-V1 MDR tox
Cc1ccc(-c2ccc(SCC(=O)N3CCCc4ccccc43)nn2)cc1	x	4%	x	20%	x	x
O=C(CSc1nnc(-c2ccccc2Br)n1-c1ccccc1)c1ccc(F)cc1	x	x	x	x	u	18µM*
CCc1ccc(CNC(=O)C2Cc3cc(S(=O)(=O)N4CCCCCC4)ccc3N2C(C)=O)cc1 (configuration not stated)	x	x	x	x	i	i
O=C1NC(c2cccc3ccccc23)Nc2ccc(Cl)cc21 (configuration not stated)	0.73µM*	x	u	x	0.18µM*	0.23µM*
CCOC(=O)c1ccc(NC(=O)C2=C(C)Nc3nc(SCc4ccc(Cl)cc4)nn3C2c2ccc(OC)cc2)cc1 (configuration not stated)	x	x	x	x	i	i
CCOC(=O)c1noc2nc(C)n(CC(=O)Nc3cc(Cl)ccc3OC)c(=O)c12	x	x	x	x	i	i
O=C(CCc1ccccc1)NC(=S)Nc1cc(C(F)(F)F)ccc1N1CCOCC1	u	u	26%	7.1µM*	u	u
O=C1/C(=C/c2ccccc2)CCc2ccc(Cl)nc21	u	x	u	x	i	21µM*
O=C(COc1ccc(F)cc1Br)Nc1ccccc1N1CCOCC1	4%	x	0%	x	i	8.2µM*
[O-][n+]1onc2c1CCc1c-2nn(-c2ccccc2Cl)[n+]1[O-]	2%	3.2µM*	8%	6.3µM*	u	u
Cc1ccc(NC(=O)N2CCCC(c3nc(-c4ccc(F)cc4)no3)C2)cc1 (configuration not stated)	-5%	3%	0%	17%	i	i
Cc1ccc(CN2CC(C(=O)Nc3ccncc3)CC2=O)cc1 (configuration not stated)	-4%	1%	-7%	7%	i	u
COc1ccc(CN2CCN(C(=O)c3ccc(S(=O)(=O)N4CCCCCC4)cc3)CC2)cc1	15%	x	u	x	8.2µM*	2.3µM*
COc1ccc(N=Nc2c(C)n[nH]c2C)cc1	-2%	24%	u	-17%	u	u
CCCCCCCCCc1nc2sc3c(c2c(=O)n1NC(=O)c1ccc([N+](=O)[O-])cc1)CC(C)(C)OC3	9%	u	6.5µM*	u	i	u
CC(C)(C)c1ccc(/C=C2\SC(=O)N(CCNC(=O)c3cccc(S(=O)(=O)N4CCOCC4)c3)C2=O)cc1	7%	2µM*	27%	u	u	u
COc1ccc(NC(=O)Nc2cnccn2)c(OC)c1	-6%	6%	-17%	22%	5.2µM*	5.8µM*
CCCCN=C1NN=C(c2ccc(C)c(C)c2)CS1	7%	13µM*	-4%	7.1µM*	i	i
